Among the data in PubChem BioAssay (NCI) are growth values, retold here.

What all share (test): NCI-60 one-dose screen, 48 h (100 = growth as untreated, 0 = no growth, -100 = all killed)
Details in all cases: 10 µM unless noted

The subject of assay [1] is RPMI-8226 leukemia.
Assay [2] relates to OVCAR-8 ovarian.
For assay [3], the system named is OVCAR-5 ovarian.
Assay [4] relates to OVCAR-4 ovarian.
The subject of assay [5] is SK-OV-3 ovarian.
The subject of assay [6] is IGROV1 ovarian.
The test system of assay [7] is OVCAR-3 ovarian.
In assay [8] the test system is HS 578T breast.
Assay [9] has as its system NCI/ADR-RES ovarian.
For assay [10], the system named is T-47D breast.
Assay [11] deals with BT-549 breast.
In assay [12] the test system is MDA-MB-435 melanoma.
Assay [13] concerns SW-620 colon.
Assay [14] relates to MCF7 breast.
Assay [15] concerns HCT-116 colon.
In assay [16] the test system is HCC-2998 colon.
In assay [17] the test system is KM12 colon.

Compounds without any hit were thinned out: in the full panel of roughly 83,000, 20% have a hit.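 Compound tested at a single concentration for 48 hours in 96-well plates; a percent growth value below 10 was scored as active.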 A number with no mark means an inactive call. Activity calls are given as the source filed them.

Consider `CCN(CC)Cc1cc(Nc2c3ccc(Cl)cc3nc3ccc(OC)cc23)ccc1O`, for which the growth in [1] was 21.7%; in assay [2] it was 37.5%; in [3] it was 51.2%; in assay [4], 58.6%; in [5], 54.7%; in assay [6], 29.6%. The growth was 56.6% in [7]; 72.7% in assay [8]; 42.3% in assay [9]; 67.5% in [10]; 81.4% in [11]; 60.2% in assay [12]. The growth is 31.7% in [13]; 17.4% in assay [14]; 12.8% in [15]; 43.6% in [16]; 40.6% in assay [17].
On to `FC(F)(F)c1cc(Nc2ccc3c(OCCCN4CCOCC4)cccc3n2)ccc1Cl`, for which the growth in assay [1] was 13.4%; in assay [2] it was 75.5%; in [3], 50.5%; in assay [4] it was 55.4%; in assay [5] it was 78.5%; in assay [6] it was 48.4%. For the same compound, the growth in assay [7] was 60.9%; in assay [8], 55%; in assay [9] it was 56.2%; in assay [10], 48.1%; in [11] it was 62.1%; in [12] it was 62.7%. Moreover, the growth in assay [13] was 1.47% (active); in assay [14] it was 17.9%; in [15], 10.8%; in [16] it was 34.6%; in assay [17], -0.295% (active).
As to `S=C(c1cccs1)N1CCN(c2cccc(Cl)c2)CC1`, the growth in [1] is 86.3%; in assay [2], 104%; in assay [3], 97.2%; in assay [4] it was 101%; in assay [5] it was 107%; in assay [6], 89.9%. The growth is 106% in assay [7]; 120% in assay [8]; 104% in [9]; 82.6% in [10]; 59.3% in assay [11]; 108% in assay [12]. In addition, the growth in [13] was 103%; in assay [14], 96.9%; in assay [15], 83.9%; in assay [16], 110%; in assay [17], 102%.
Turning to `BrCCCc1n(Cc2ccc3ccccc3c2)c2ccccc2[n+]1Cc1ccc2ccccc2c1`, the growth in [1] was -58.8% (active); in [2] it was -69.2% (active); in assay [3], -4.99% (active); in assay [4], -24.7% (active); in assay [5] it was -38.2% (active); in assay [6] it was -71.9% (active). Besides, the growth in assay [7] is -71.5% (active); in assay [8], -48.2% (active); in assay [9] it was 58.3%; in assay [10], -10.9% (active); in assay [11], -73.5% (active); in assay [12], -96.5% (active). In addition, the growth in assay [13] was -81.5% (active); in [14], -74.7% (active); in assay [15], -89.7% (active); in assay [16], -90.1% (active); in [17] it was -89.7% (active).
For `COc1nc2ccccc2cc1-c1nc2c(cnn2-c2ccccc2)c(=O)[nH]1`, the growth in [1] is 44.2%; in assay [2] it was 63.3%; in assay [3], 79.5%; in assay [4], 76.2%; in assay [5], 53.8%; in assay [6] it was 48.1%. Moreover, the growth in [7] is 7.05% (active); in assay [8] it was 50.2%; in assay [9], 40.7%; in [10], 50.1%; in assay [11], 38.5%; in [12], -20.9% (active). In addition, the growth in [13] was 20.8%; in [14], 20.9%; in assay [15] it was 42.1%; in assay [16], 73.3%; in assay [17] it was 29%.
As to `CC[C@H](C)C(=O)O[C@H]1CCC=C2C=C[C@H](C)[C@H](CC[C@@H]3CC=CC(=O)O3)[C@H]21`, the growth in assay [1] is 0.207% (active); in [2], 82%; in assay [3], 112%; in assay [4] it was 103%; in assay [5] it was 99.6%; in assay [6], 83.9%. Also, the growth in assay [7] was 73.2%; in assay [8], 109%; in assay [9], 90.9%; in assay [10], 83.5%; in assay [11], 87.5%; in assay [12] it was 86%. Besides, the growth in [13] is 85.9%; in assay [14] it was 72.3%; in [15], 48.5%; in assay [16], 101%; in assay [17], 72.5%.
For `CC(=O)OC[C@H]1OC(Sc2sc(C(=O)c3ccc(Cl)cc3)c(N)c2-c2nc3ccccc3s2)[C@H](OC(C)=O)[C@@H](OC(C)=O)[C@@H]1OC(C)=O` (stereo partly drawn), the growth was 73% in [1]; 72.6% in [2]; 87.3% in assay [3]; 52.5% in assay [4]; 90.5% in assay [5]; 70.9% in assay [6]. The growth in assay [7] is 103%; in [8], 71.4%; in assay [9], 78.7%; in [10], 89.5%; in assay [11] it was 98.5%; in assay [12], 96.5%. Further, the growth is 82.7% in [13]; 82.1% in assay [14]; 50.8% in [15]; 109% in [16]; 89.3% in assay [17].
Take `C/C(=C\C(=O)c1ccc(Cl)cc1)c1ccc(Cl)cc1`: the growth in assay [1] is 75%; in assay [2], 95.5%; in [3], 62.3%; in [4], 67.3%; in [5], 94.3%; in assay [6] it was 76.3%. The growth in assay [7] was 99.2%; in assay [8], 96.6%; in assay [9] it was 103%; in assay [10], 85.8%; in assay [11] it was 103%; in assay [12], 102%. The growth is 99.3% in [13]; 19.4% in assay [14]; 101% in assay [15]; 82.2% in assay [16]; 26.2% in assay [17].
As for `Cc1nc2ccccc2c(/C=C/c2ccc(Cl)cc2)c1C(=O)/C=C/c1ccc(C(F)(F)F)cc1`, the growth is -30.7% (active) in [1]; 2.79% (active) in assay [2]; -41.6% (active) in assay [3]; -91% (active) in [4]; -79.9% (active) in [5]; -85.5% (active) in assay [6]. The growth in assay [7] is -85.8% (active); in [8], -17.3% (active); in [9], -5.17% (active); in assay [10] it was -18.2% (active); in assay [11] it was -51.7% (active); in assay [12], -95.4% (active). Besides, the growth in [13] was -57.5% (active); in assay [14], -29.6% (active); in [15], -53.6% (active); in assay [16], -81.3% (active); in [17], -74.1% (active).
